{"source": "PubChem BioAssay (NCATS)", "note": "Inconclusive results are not listed. Entries that show only a call come without a potency. Activity calls are given as the source filed them. The call rests on the fitted dose curve; in most records, active means well fitted inhibition curve with a large enough effect; inconclusive means small, poorly fitted or top-dose-only effect; inactive means no such curve, though single readings can be large or run the other way.", "data": [{"target": "Retinaldehyde dehydrogenase 3 (Homo sapiens) (UniProt P47895)", "test": "qHTS for Inhibitors of the Aldehyde Dehydrogenase Family (ALDH1A3) Confirmatory screens (AID 2061311); further: nearly all actives have a fitted effect of over 60% in size; further: potency means the concentration at half of the fitted maximal effect", "conditions": "ALDH inhibition qHTS; series mostly up to 46 µM", "values": [{"smiles": "O=C1c2cccc3cccc(c23)C(=O)N1CCN1CCN(S(=O)(=O)c2cccc([N+](=O)[O-])c2)CC1", "Potency": "inactive"}, {"smiles": "O=C(O)c1cc(C(F)(F)F)ccc1N1CC[C@H](OCc2ccccn2)C1", "Potency": "inactive"}, {"smiles": "COCC(=O)NC/C=C/c1ccc2ncnc(Nc3ccc(Oc4ccc(C)nc4)c(C)c3)c2c1", "Potency": "inactive"}, {"smiles": "N#Cc1ccc2[nH]cc(CCCCN3CCN(c4ccc5oc(C(N)=O)cc5c4)CC3)c2c1", "Potency": "15.8 µM (active)"}, {"smiles": "O=C(/C=C/c1ccc(O)c(O)c1)O[C@H]1[C@H](OC2CCCCC2O)O[C@H](CO)[C@@H](O)[C@@H]1O", "note": "(some centres not stated)", "Potency": "11 µM (active)"}, {"smiles": "N#Cc1nc2c(nc1C#N)-c1ccccc1C2=O", "Potency": "inactive"}]}, {"target": "Retinal dehydrogenase 2 (Homo sapiens) (UniProt O94788)", "test": "qHTS for Inhibitors of the Aldehyde Dehydrogenase Family (ALDH1A2) Confirmation screens (AID 2061314); further: nearly all actives have a fitted effect of over 65% in size; further: potency means the concentration at half of the fitted maximal effect", "conditions": "ALDH1A2 enzyme inhibition qHTS confirmation; series mostly up to 45.9 µM", "values": [{"smiles": "CC(C)(O)C1CC=C(C(=O)OCC2OC(Oc3c(O)cc(C(=O)O)cc3O)C(O)C(O)C2O)CC1", "note": "(configuration not stated)", "Potency": "inactive"}, {"smiles": "COc1ccc(C(=O)N(Cc2ccco2)Cc2cccs2)c(O)c1", "Potency": "22.5 µM (active)"}, {"smiles": "COc1ccnc(NC(=S)N2CCN(c3ccc(Cl)c(Cl)c3)CC2)c1", "Potency": "3.57 µM (active)"}, {"smiles": "CNc1oc(-c2ccc3c(c2)OCCO3)nc1C#N", "Potency": "inactive"}, {"smiles": "Cc1ccc(OCCn2c(CCNC(=O)c3cccc(N)c3)nc3ccccc32)cc1", "Potency": "inactive"}, {"smiles": "Nc1ncc(-c2cccc(-c3nn4c(=O)cc(N5CCNCC5)nc4s3)c2)cn1", "Potency": "11.3 µM (active)"}, {"smiles": "O=C1c2ccccc2NC(c2ccc(-c3ccc(F)cc3)o2)N1O", "note": "(configuration not stated)", "Potency": "12.7 µM (active)"}, {"smiles": "O=C1c2cccc3cccc(c23)C(=O)N1CCN1CCN(S(=O)(=O)c2cccc([N+](=O)[O-])c2)CC1", "Potency": "inactive"}, {"smiles": "O=C1c2ccccc2NC(c2ccc(-c3ccc(-c4ccccc4)cc3)o2)N1O", "note": "(configuration not stated)", "Potency": "5.65 µM (active)"}, {"smiles": "Cc1c(C(=O)OCC2CCCO2)[nH]c2c1C(=O)CCC2", "note": "(configuration not stated)", "Potency": "28.3 µM (active)"}, {"smiles": "Cc1nc(NCc2ccc(-c3cccnc3)cc2)c2ccccc2n1", "Potency": "inactive"}, {"smiles": "N#Cc1c(-c2ccc(Cl)c([N+](=O)[O-])c2)no[n+]1[O-]", "Potency": "2.83 µM (active)"}, {"smiles": "O=C(/C=C/c1cccnc1)Nc1cccc([S+](=O)([O-])Nc2ccccc2F)c1", "Potency": "11.3 µM (active)"}, {"smiles": "Cc1ccc(-c2cc(C(=O)Nc3cccc(S(N)(=O)=O)c3)c3ccccc3n2)cc1C", "Potency": "inactive"}, {"smiles": "COCC(=O)NC/C=C/c1ccc2ncnc(Nc3ccc(Oc4ccc(C)nc4)c(C)c3)c2c1", "Potency": "inactive"}, {"smiles": "N#Cc1ccc2[nH]cc(CCCCN3CCN(c4ccc5oc(C(N)=O)cc5c4)CC3)c2c1", "Potency": "15.8 µM (active)"}, {"smiles": "COc1cccc(CNC(=O)Nc2nc(-c3ccncc3)cs2)c1", "Potency": "5.65 µM (active)"}, {"smiles": "CC(=O)NC(C)c1cc(Cl)c2cccnc2c1O", "note": "(configuration not stated)", "Potency": "28.3 µM (active)"}, {"smiles": "Cc1c(-c2ccccc2)no[n+]1[O-]", "Potency": "inactive"}, {"smiles": "[O-][n+]1onc(-c2ccccc2)c1/C=N/O", "Potency": "inactive"}, {"smiles": "Cc1ccnc(NC(=S)N2CCN(c3cccc(Cl)c3Cl)CC2)c1", "Potency": "14.2 µM (active)"}, {"smiles": "COc1ccc(C2Nc3ccccc3C(=O)N2Cc2ccccc2)cc1COc1ccc(F)cc1", "note": "(configuration not stated)", "Potency": "15.9 µM (active)"}]}, {"target": "Retinaldehyde dehydrogenase 3 (Homo sapiens) (UniProt P47895)", "test": "qHTS for Inhibitors of the Aldehyde Dehydrogenase Family (ALDH1A3) Primary screen (AID 2061315)", "conditions": "ALDH inhibition qHTS; series mostly up to 56 µM", "values": [{"smiles": "CC(C)(O)C1CC=C(C(=O)OCC2OC(Oc3c(O)cc(C(=O)O)cc3O)C(O)C(O)C2O)CC1", "note": "(configuration not stated)", "Potency": "inactive"}, {"smiles": "Cc1ccc2nc3sc(C(=O)NC4CCCC4)cc3cc2c1", "Potency": "inactive"}, {"smiles": "COc1ccc(C(=O)N(Cc2ccco2)Cc2cccs2)c(O)c1", "Potency": "inactive"}, {"smiles": "CNc1oc(-c2ccc3c(c2)OCCO3)nc1C#N", "Potency": "inactive"}, {"smiles": "Cc1ccc(OCCn2c(CCNC(=O)c3cccc(N)c3)nc3ccccc32)cc1", "Potency": "inactive"}, {"smiles": "Nc1ncc(-c2cccc(-c3nn4c(=O)cc(N5CCNCC5)nc4s3)c2)cn1", "Potency": "inactive"}, {"smiles": "Cc1ccc(CNc2ccc(N3CCN(C(=O)OC(C)(C)C)CC3)cc2)cc1", "Potency": "inactive"}, {"smiles": "O=C1c2ccccc2NC(c2ccc(-c3ccc(F)cc3)o2)N1O", "note": "(configuration not stated)", "Potency": "inactive"}, {"smiles": "O=C(O)c1cc(C(F)(F)F)ccc1N1CC[C@H](OCc2ccccn2)C1", "Potency": "inactive"}, {"smiles": "O=C1c2ccccc2NC(c2ccc(-c3ccc(-c4ccccc4)cc3)o2)N1O", "note": "(configuration not stated)", "Potency": "inactive"}, {"smiles": "Cc1c(C(=O)OCC2CCCO2)[nH]c2c1C(=O)CCC2", "note": "(configuration not stated)", "Potency": "inactive"}, {"smiles": "Cc1ccc2nc3sc(C(=O)NC4CCCCC4)cc3cc2c1", "Potency": "inactive"}, {"smiles": "Cc1nc(NCc2ccc(-c3cccnc3)cc2)c2ccccc2n1", "Potency": "inactive"}, {"smiles": "N#Cc1c(-c2ccc(Cl)c([N+](=O)[O-])c2)no[n+]1[O-]", "Potency": "inactive"}, {"smiles": "O=C(/C=C/c1cccnc1)Nc1cccc([S+](=O)([O-])Nc2ccccc2F)c1", "Potency": "inactive"}, {"smiles": "Cc1ccc(-c2cc(C(=O)Nc3cccc(S(N)(=O)=O)c3)c3ccccc3n2)cc1C", "Potency": "inactive"}, {"smiles": "COCC(=O)NC/C=C/c1ccc2ncnc(Nc3ccc(Oc4ccc(C)nc4)c(C)c3)c2c1", "Potency": "inactive"}, {"smiles": "C=C1C(O)CCC2(C)CC3(OC)OC(=O)C(C)=C3CC12", "note": "(configuration not stated)", "Potency": "inactive"}, {"smiles": "N#Cc1ccc2[nH]cc(CCCCN3CCN(c4ccc5oc(C(N)=O)cc5c4)CC3)c2c1", "Potency": "inactive"}, {"smiles": "COc1cccc(CNC(=O)Nc2nc(-c3ccncc3)cs2)c1", "Potency": "inactive"}, {"smiles": "CC1=CCC2C(C)(CO)CCCC2(CO)C1CO", "note": "(configuration not stated)", "Potency": "inactive"}, {"smiles": "CC(=O)NC(C)c1cc(Cl)c2cccnc2c1O", "note": "(configuration not stated)", "Potency": "inactive"}, {"smiles": "Cc1c(-c2ccccc2)no[n+]1[O-]", "Potency": "inactive"}, {"smiles": "c1cc(NCCc2c[nH]c3ccccc23)cc(Nc2ccncc2)c1", "Potency": "inactive"}, {"smiles": "[O-][n+]1onc(-c2ccccc2)c1/C=N/O", "Potency": "inactive"}, {"smiles": "O=C(OCC#CCSc1nnc(-c2cccc3ccccc23)o1)C1CC1", "Potency": "inactive"}, {"smiles": "COc1ccc(C2Nc3ccccc3C(=O)N2Cc2ccccc2)cc1COc1ccc(F)cc1", "note": "(configuration not stated)", "Potency": "inactive"}, {"smiles": "Cc1nnc(C(=O)NC(C)(C)c2nc(C(=O)NCc3ccc(F)cc3)c(O)c(=O)n2C)o1", "Potency": "inactive"}, {"smiles": "Clc1nc(CN2CCOCC2)nc2sc3c(c12)CCCC3", "Potency": "inactive"}]}]}
